Compound activity (PubChem)
aSyn 5UTR act = Activators via SNCA 5'UTR binding, MLPCN. alpha-synuclein 5'UTR reporter, activators screen. activity score, % (tested at 7.5 µM), hits read low. 300,000 compounds, 7.1% hits. AID 1814, 2009; in the data active = activity score below about -60%
Numbers without * were called inactive. Not all results are given here.

SMILES	aSyn 5UTR act
O=C(Nc1ccc(Cl)cn1)Nc1ccccc1F	-153*
CC[n+]1c(/C=C/N(C)c2ccccc2)n(-c2ccccc2)c2ccc(-c3nc4ccccc4s3)cc21	120
Cc1ccc2nc(NC(=O)c3cccc(-c4cc5ccccc5oc4=O)c3)sc2c1	-88*
COc1ccc(C)cc1NC(=O)CNC(c1ccccc1)c1ccc(C)cc1 (stereo unspecified)	103
CCOc1nc(NCc2ccco2)nc(Nc2ccccc2F)n1	-108*
O=C(Nc1ccc(F)cc1F)c1cc2ccccc2oc1=O	-156*
COc1ccc(-c2nc(-c3ccncc3)no2)cc1OC	-121*
Cc1ccc(NCCC(=O)c2cccs2)cc1	-164*
CC(/C=N/NC(=O)c1cc(-c2ccc(Cl)cc2)nc2ccccc12)=C\c1ccco1	85
Cc1cccc(COc2ccc(/C=N/NC(=O)c3nnn(-c4nonc4N)c3COc3ccc(F)cc3)cc2)c1	-159*
O=C(NCc1cccnc1)c1c[nH]c2cc3c(cc2c1=O)OCCO3	-123*
CCOc1cc(CNc2ccc3c(c2)CCC3)ccc1OC	-163*
O=C(Nc1ccc(-c2cnco2)cc1)c1ccc(F)cc1F	-146*
CN(C)CCNC(=O)c1cc2c(s1)-c1ccc(Cl)cc1SC2	100
COc1ccccc1-c1noc(-c2ccncc2)n1	-74*
O/N=C/c1cc(Br)ccc1OCc1ccc(F)cc1	-79*
O=C1NC(c2ccccc2Br)=N/C1=C\c1ccco1	-165*
COc1cc(/C=N/Nc2ccccn2)ccc1O	-91*
COc1ccc(NC(=O)c2nc3nccc(C)n3n2)cn1	-72*
CCCCc1ccc(NC(=S)Nc2ccc(Cl)c(S(=O)(=O)N(C)C)c2)cc1	-68*
O=C(Nc1ccc(OC(F)(F)F)cc1)c1cnc2n(c1=O)CCS2	-160*
CN(C)c1ccc(/C=C/c2cccc[n+]2[O-])cc1	-101*
CC1=CC(C)(C)Nc2ccccc21	92
CCOc1ccc(NC(=O)C(c2ccccn2)N(C(=O)CCl)c2ccc(F)cc2)cc1 (stereo unspecified)	-71*
CC(=O)N(C)c1ccc(NC(=O)c2ccco2)cc1	-80*
SMILES	aSyn 5UTR act
O=C(O)C(C(=O)/C=C/c1ccco1)=C1SCCS1	-69*
Cc1cccc2sc(NNC(=O)c3ccc(S(=O)(=O)N4CC(C)CC(C)C4)cc3)nc12 (stereo unspecified)	81
Clc1ccc(/C=N/Nc2ccccn2)cc1	-163*
CCCCOc1ccc(C(=O)NNC(=S)NC(=O)CC)cc1	85
c1cncc(-c2nc(NCCCn3ccnc3)c3ccccc3n2)c1	-66*
COc1ccc(S(=O)(=O)Nc2ccc(O)c3ccccc23)cc1	-68*
COc1ccc(-c2noc(-c3ccc4c(c3)OCO4)n2)cc1	-72*
COc1ccc(/C(N)=N/OC(=O)C2CCCCC2)cc1	-131*
CC(C)Sc1nnc(-c2c[nH]c3ccccc23)n1C	-111*
COc1ccc(-c2csc(NC(=S)NC(=O)/C=C/c3ccco3)n2)cc1Br	91
COc1ccc(/C=C/C(=O)c2cc(Cl)ccc2O)c(OC)c1	-80*
CC(C)c1ccc(NC(=O)COc2ccccn2)cc1	-130*
COc1ccc(OC)c(-c2csc(NC(=O)C3=NN(c4ccccc4)C(=O)CC3)n2)c1	-129*
CSC1=NSC2=NC(=O)/C(=C\c3cccs3)C(=N)N12	-199*
CCN1CCN(Cc2ccc(NC(=O)Nc3ccc(SC)cc3)cc2)CC1	-103*
CC(/C=N/NC(=O)c1nnn(-c2nonc2N)c1C(C)C)=C\c1ccccc1	-81*
O=[N+]([O-])c1ccc(C23CC4CC(CC(O)(C4)C2)C3)cc1	-87*
CCOC(=O)N1N=C(c2ccccc2)CC1(O)C(F)(F)F (stereo unspecified)	-75*
O=C(Nc1ccc(C(=O)N2CCOCC2)cc1)Nc1cccc(Cl)c1	-139*
O=C1NCCC/C1=N/Nc1cc(F)ccc1F	-113*
COc1ccc2oc(=O)c(C(=O)Nc3cccc(C(C)=O)c3)cc2c1	-82*
O=[N+]([O-])c1cc(N=Nc2ccc3ccccc3c2)ccc1O	-104*
O=C(c1ccc(F)cc1)c1cc2ccccc2o1	-171*
Cc1ccc(Cl)c2c(N=Nc3ccccc3)c(O)[nH]c12	-170*
Cc1cc(C(=O)NCCc2ccccc2)ccc1[N+](=O)[O-]	-116*
SMILES	aSyn 5UTR act
CC(C)COC(=O)/C(C#N)=C/c1cn(Cc2ccccc2)c2ccccc12	80
Cc1nc2ccc(NC(=O)NCCCO)cc2s1	-64*
COc1ccc(-c2cc3nc4ccccc4n3c(N)c2C#N)cc1	-128*
COc1ccc(C(=O)Nc2cc3c4c(c2)CC(=O)N4CCC3)c(OC)c1	-90*
CCOc1cc(C2NN=C(c3ccccc3)S2)ccc1OCc1ccc(F)cc1 (stereo unspecified)	-129*
Cc1ccc(NC(=O)CCNC(=O)c2ccc(Cl)cc2)nc1	-80*
CCc1nc2ccc(C(=O)NCCc3ccc(OC)cc3)cc2nc1CC	-138*
CCOc1cccc(OCCn2cnc3ccccc3c2=O)c1	-79*
CCCc1nc2oc3c(NCc4ccccn4)ncnc3c2c2c1COC(C)(C)C2	53
CC(NC(=O)CCc1nnc(Cc2cccc(C(F)(F)F)c2)o1)C1CC1 (stereo unspecified)	-77*
CC(=O)N(Cc1ccc(F)cc1)C1=C(NCc2ccccc2)C(=O)c2ccccc2C1=O	92
Cc1ccc2oc(C(=O)NCC(c3ccco3)N(C)C)c(C)c2c1 (stereo unspecified)	-73*
CC(=O)c1cccc(Nc2nc(-c3cccnc3)cs2)c1	-230*
CN(C)c1ccc(C2=NOC(CN3C(=O)c4ccccc4S3(=O)=O)C2)cc1 (stereo unspecified)	-134*
CC(=O)Nc1ccc(N=Cc2ccc(OCc3ccccc3)cc2)cc1	-129*
CC(=O)CSc1ccc(-c2nc3ccccc3[nH]2)cn1	-72*
Nc1nc(CSCc2ccccc2)nc(N2CCOCC2)n1	-67*
Cc1ccccc1-n1c(C)cc(/C=N/Nc2ccc([N+](=O)[O-])cn2)c1C	-76*
O=C(O)c1ccc2nc(-c3ccccc3)c(-c3ccccc3)nc2c1	-93*
COc1ccc(CCNC(=O)c2cc3c(=O)n4cccc(C)c4nc3n(CCCN3CCOCC3)c2=N)cc1	-67*
O=C(Nc1ccc2ccccc2n1)C1CCCCC1	-144*
C=CCNc1oc(-c2ccc(OC)cc2)nc1C#N	-135*
Cc1ccc(C(=O)N/N=C2\CCCc3ccccc32)c(C)c1	-161*
O=C(Nc1cccc(-c2cn3ccccc3n2)c1)c1cc2ccccc2oc1=O	-100*
O=C(CSC(=S)N1CCOCC1)c1cc2ccccc2oc1=O	-63*
COc1ccc(-c2nc3n(c2C)CCC3)cc1	-63*
CCOC(=O)C1=C(CSc2nc(-c3ccccc3)ccc2C#N)OC(N)=C(C#N)C1c1ccccc1 (stereo unspecified)	-103*
C=CCOC(=O)c1sc(NC(=O)c2ccco2)nc1C	-167*
COc1cccc(/C=C/C(=O)c2c(O)cc(C)oc2=O)c1O	-111*
Nc1nc(-c2ccccc2)cn1/N=C/c1ccccc1	-138*
